Source: PubChem BioAssay (National Center for Advancing Translational Sciences (NCATS))
MARV entry inh: Marburg virus entry inhibition. Marburg virus pseudotyped entry inhibition, cell reporter. Potency, µM (highest dose often 37.8 µM), for the others: top-dose activity change, negative = inhibition, hits mostly inhibitors. hit rate 1.8% among 300,000. AID 540276; calls by dose curve; tested in HEK293 cells; note: potency is the fitted concentration of half-maximal effect
Vaccinia mCherry: vaccinia inhibition (mCherry reporter); Vaccinia virus mCherry reporter infection, fluorescence; Potency, µM (titrated, usually from 36.5 µM), for the others: at the highest dose activity change, negative = inhibition, most hits filed as inhibitors; hit rate 0.63% among 310,000; AID 720579; calls by dose curve; tested in A549 cells; note: potency is the fitted concentration of half-maximal effect; nearly all actives have a fitted effect of over 35% in size
HCMV inh: human cytomegalovirus inhibition; HFF cells, HCMV-luciferase reporter, 72 h; active compounds read low; activity change, negative = inhibition, % at 57.5 µM; hit rate 4.5% among 410,000; AID 1259415; in the data active = activity change below about -60%; inconclusive = no clear call, values can overlap the other calls; inactive = above about -39%
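Two-dose cell screen: HFF monolayers treated with compounds and infected with luciferase-expressing HCMV at 1 PFU/cell, 72 h at 37C, then lysed for luciferase measurement.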
VACV Venus inh: inhibitors of vaccinia virus (Venus reporter); Vaccinia virus Venus reporter expression, fluorescence; Potency, µM (top dose mostly 36.5 µM), inactives show at the highest dose activity change, negative = inhibition, usual class: inhibitors; hit rate 0.46% among 330,000; calls by dose curve; tested in A549 cells; note: potency is the fitted concentration of half-maximal effect; nearly all actives have a fitted effect of over 30% in size
LASV entry inh: blocks Lassa virus binding to or entry into cells; Lassa virus pseudotype entry inhibition, cell reporter; Potency, µM (highest dose often 37.9 µM), inactives show top-dose activity change, negative = inhibition, actives largely listed as inhibitors; hit rate 1.2% among 300,000; AID 540256; calls by dose curve; tested in HEK293 cells; note: potency is the fitted concentration of half-maximal effect; nearly all actives have a fitted effect of over 50% in size
FMDV antiviral: foot and mouth disease virus antiviral activity. FMDV antiviral cell-based qHTS. Potency, µM (doses to about 57.9 µM), inactives show at the top dose activity change, negative = inhibition, most hits filed as inhibitors. hit rate 1.2% among 410,000; calls by dose curve; tested in HEK293T cells; note: read-out not given here; potency is the fitted concentration of half-maximal effect; nearly all actives have a fitted effect of over 45% in size
Numbers without * were called inactive; [ ] = remark or other dose. In the library only some 6.5% were active in any assay of this set; here they are far more common. % is set by controls: 0 for no effect and ±100 for the full control effect.

COc1ccc(CC2C(=O)NC(C)C(=O)N(C)C3C(=O)N(C)C(Cc4ccc(O)c(c4)Oc4ccc(cc4)C3O)C(=O)NC(C)C(=O)NC(C)C(=O)N2C)cc1 (centres undefined) was read as MARV entry inh inconclusive, Vaccinia mCherry 0.32µM*, HCMV inh -98*, VACV Venus inh 0.089µM*, LASV entry inh inconclusive and FMDV antiviral inconclusive.
Screening CC1CN(CCCCSc2ccccc2)CC(C)O1 (centres undefined) returned HCMV inh 9 and FMDV antiviral 2%.
For Cc1ccc(NC(=S)NC(=O)c2ccc(F)cc2)cc1S(=O)(=O)Nc1ccccc1Cl the results were MARV entry inh 1.1µM*, Vaccinia mCherry inconclusive, HCMV inh inconclusive, VACV Venus inh inconclusive, LASV entry inh inconclusive and FMDV antiviral 6%.
CCN(c1ccccc1)S(=O)(=O)c1ccc(NC(=O)c2nc(S(C)(=O)=O)ncc2Cl)cc1 was read as MARV entry inh -24%[46.1 µM], Vaccinia mCherry inconclusive, HCMV inh -100*, VACV Venus inh inconclusive, LASV entry inh inconclusive and FMDV antiviral 28µM*.
`O=C(/C=C/c1ccc(C(F)(F)F)cc1)OC(C(=O)NC1CC1)c1ccccc1` (centres undefined) gave Vaccinia mCherry 11% and VACV Venus inh -8%.
`O=C(CNC(=O)c1cccnc1)c1ccc(F)cc1` gave Vaccinia mCherry -16% and VACV Venus inh -7%.
Screening COc1ccc(-c2nn(C)c(=O)c3ccccc23)cc1NC(=O)COc1ccc(C)cc1 returned MARV entry inh inconclusive, HCMV inh inconclusive, LASV entry inh 5.8µM* and FMDV antiviral inconclusive.
`Cc1nn(C)c(Oc2ccccc2)c1CCNS(=O)(=O)c1ccc(Cl)cc1` gave MARV entry inh -19%[46.1 µM], Vaccinia mCherry inconclusive, HCMV inh -75*, VACV Venus inh inconclusive, LASV entry inh -23% and FMDV antiviral -13%.
Cc1ccc(-n2nnnc2-c2cnc(-c3cccnc3)nc2C(F)(F)F)cc1 was read as MARV entry inh -37%, HCMV inh inconclusive, LASV entry inh inconclusive and FMDV antiviral 22µM*.
Screening O=C(Nc1cccc(-c2csc(Nc3cccc(C(F)(F)F)c3)n2)c1)c1cc([N+](=O)[O-])cc(C(F)(F)F)c1 returned Vaccinia mCherry inconclusive, HCMV inh 24, VACV Venus inh -30% and FMDV antiviral 40µM*.
`CCc1ccc(N(C(=O)c2ccco2)C(C(=O)NC2CCCC2)c2cccnc2)cc1` (centres undefined) gave MARV entry inh inconclusive, Vaccinia mCherry -17%, HCMV inh inconclusive, VACV Venus inh -11%, LASV entry inh 1µM* and FMDV antiviral 19%.
`O=c1c(S(=O)(=O)c2cccc(Cl)c2)cn(Cc2ccccc2)c2cc(N3CCCCC3)c(F)cc12` gave Vaccinia mCherry -2%, HCMV inh -65*, VACV Venus inh -21%, LASV entry inh inconclusive and FMDV antiviral 10%.
`COc1cc(C)c(CN2CCC3(CCC(CNC(=O)c4ccnn4C)O3)CC2)cc1C` (centres undefined) gave Vaccinia mCherry inactive, VACV Venus inh -14% and FMDV antiviral 2%.
O=C(Nc1ccc(-c2nc3cc(Cl)ccc3o2)cc1)c1cc2ccccc2o1 was read as Vaccinia mCherry inconclusive, HCMV inh 14, VACV Venus inh -22%, LASV entry inh 14%[46.1 µM] and FMDV antiviral -8%.
COc1ccc(OC)c(CNC(=O)C2CCCN(S(=O)(=O)N3CCC(C)CC3)C2)c1 (centres undefined) was read as HCMV inh -24 and FMDV antiviral -17%.
For COC(=O)[C@@H]1[C@@H](CO)[C@@H]2Cn3c(ccc(Br)c3=O)[C@H]1N2CCc1ccccc1 the results were HCMV inh 12.
For CC1CCN(c2c(NCc3ccc(C(=O)N4CCc5ccccc54)cc3)c(=O)c2=O)CC1 the results were MARV entry inh 4%, Vaccinia mCherry -24%, HCMV inh -84*, VACV Venus inh -28% and FMDV antiviral 17%.
COc1ccc(C(=O)C[n+]2cc(-c3ccc(OC)cc3)n3c2CCCC3)cc1 was read as MARV entry inh inconclusive, Vaccinia mCherry -17%, HCMV inh -67*, VACV Venus inh inconclusive, LASV entry inh -16%[46.1 µM] and FMDV antiviral inconclusive.
For O=C(c1noc2c1CCCCC2)N1CCN(c2cccc(C(F)(F)F)c2)CC1 the results were Vaccinia mCherry -21%, HCMV inh -78*, VACV Venus inh -17%, LASV entry inh -11%[46.1 µM] and FMDV antiviral -15%.
CCOC(=O)N1CCN(C(=O)c2ccc(S(=O)(=O)Nc3ccc(C)cc3)cc2)CC1 was read as MARV entry inh inconclusive, Vaccinia mCherry -7%, HCMV inh -69*, VACV Venus inh -18%, LASV entry inh inconclusive and FMDV antiviral -25%.
Screening O=C(Nc1nc(-c2ccc(S(=O)(=O)N3CCCC3)cc2)cs1)c1ccco1 returned MARV entry inh inconclusive, Vaccinia mCherry inconclusive, HCMV inh -65*, VACV Venus inh -22%, LASV entry inh -20% and FMDV antiviral inconclusive.
C[C@]1(C(=O)CSc2nc3ccccc3[nH]2)CCC(=O)O1 was read as MARV entry inh -1%.
COc1ccccc1OCCn1cc(C(=O)c2ccco2)c2ccccc21 was read as MARV entry inh inconclusive, Vaccinia mCherry inconclusive, HCMV inh 61, VACV Venus inh -26%, LASV entry inh -21% and FMDV antiviral 25µM*.
Screening Cc1cc(C(F)(F)F)nn1-c1nc(-c2ccccc2)cc(C(F)(F)F)n1 returned MARV entry inh 7%[46.1 µM], Vaccinia mCherry -14%, HCMV inh -7, VACV Venus inh -12%, LASV entry inh 2%[46.1 µM] and FMDV antiviral -29%.
Screening CC(=O)Oc1cccc(N2C(=O)c3cccc4c([N+](=O)[O-])ccc(c34)C2=O)c1 returned HCMV inh -94* and FMDV antiviral -11%.
CC1=C(C(=O)OCc2ccc3c(c2)OCO3)C(c2ccc(Cl)cc2)NC(=O)N1 (centres undefined) was read as MARV entry inh 2.1µM*, Vaccinia mCherry inconclusive, HCMV inh -86*, VACV Venus inh inconclusive and LASV entry inh inconclusive.
CC(C)CN(C)c1nc(N)c(C(=O)N=C(N)N)nc1Cl was read as MARV entry inh 7.1µM*.
Cc1ccc2oc(/N=C(\N)NC(=O)C3CC3)nc2c1 was read as MARV entry inh -2%, HCMV inh -5 and FMDV antiviral -22%.
For Cc1c(Cl)cccc1NC(=O)CN1C(=O)CCn2nc(-c3cccn3C)cc21 the results were Vaccinia mCherry -11%, HCMV inh 26, VACV Venus inh -6%, LASV entry inh -9%[46.1 µM] and FMDV antiviral -7%.
COc1ccc(COc2cc(-c3cccc(OC)c3)nc3ccc(NC(=O)c4cccnc4)cc23)cc1 was read as MARV entry inh -21%, Vaccinia mCherry -2%, HCMV inh 82, VACV Venus inh -29%, LASV entry inh 15µM* and FMDV antiviral -27%.
